From PubChem
Hits are enriched below; roughly 3.4% of the tested compounds scored in any of these assays.
esBAF inh = inhibitors of esBAF chromatin remodeling in mouse ES cells. 350,000 compounds, 2% hits. AID 602393. Bmi1-luciferase knock-in reporter, 24 h; 100% = twice the neutral-well signal. reporter increase, % at 12.5 µM; in the data active means activation above about 40%;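 further: a rise in the Bmi1 reporter signal indicates esBAF inhibition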
HSF1 activator = increases HSF-1 driven luciferase reporter signal. NIH3T3-HGL HSF-1 luciferase reporter, MG132, 8 h; 100% = twice DMSO control signal. activation, % at 9 µM. 300,000 compounds, 1.7% hits. AID 504408;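 active means mean replicate activation of at least 50% with a set share of replicates each reaching 50%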
Vif inh = blocks HIV Vif function | HEK293T cells, Vif self-association by quenched fluorescence, imaging, 24 h | inhibition, % at 7.49 µM | 340,000 compounds, 0.35% hits | AID 602346; in the data active means inhibition above about 50%, passing the limit was not always enough
HSF1 inh = HSF1 inhibition; NIH3T3-HGL HSE-luciferase, MG132-induced, luminescence 8 h; hits give low values; activity change, negative = inhibition, % at 7.5 µM (by protocol); 300,000 compounds, 0.77% hits;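 active means more than half of replicate wells show activity change below -50%, luminescence cut by over half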;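 further: luciferase reports HSF-1 transcriptional activity via heat shock element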
Of the large screens only hits and unclear results are named; the others gave an inactive call.

COc1cc(C(=O)OC2CC3CCC2(C)C3(C)C)ccc1OC(C)=O (configuration not stated)	esBAF inh 49
O=C(/C=C/c1ccc2c(c1)OCO2)Nc1ccc(Cl)cn1	HSF1 activator 85 (no result: esBAF inh)
O=C(CCCCn1ccc(=O)[nH]c1=O)Nc1ccc(O)c(C(=O)O)c1	Vif inh 78 (no result: HSF1 activator, HSF1 inh)
COCCNC(=O)C[C@@H]1C[C@H]2c3cc(NC(=O)c4cccnc4)ccc3O[C@H]2[C@@H](CO)O1	none (no result: HSF1 activator, Vif inh, HSF1 inh)
CCn1nc(C(=O)OCC(=O)Nc2nc(-c3ccc(OC)cc3)cs2)c2ccccc2c1=O	esBAF inh 57, HSF1 activator 77
O=C(Nc1scc(-c2ccc(F)cc2)c1C(=O)O)c1ccco1	none
O=C(Nc1ccc(N2CCCC2)c(Cl)c1)c1ccc(Br)o1	esBAF inh 76
O=C(C[C@@H]1C[C@H]2c3cc(NC(=O)NC4CCCC4)ccc3O[C@H]2[C@@H](CO)O1)NCc1ccncc1	none (no result: HSF1 activator, Vif inh, HSF1 inh)
O=C(C[C@H]1C[C@H]2c3cc(NC(=O)NC4CCCC4)ccc3O[C@H]2[C@H](CO)O1)NCc1ccc(Cl)cc1	none (no result: HSF1 activator, Vif inh, HSF1 inh)
COc1ccc(C(=O)NC(=S)NC(C)C)cc1Br	esBAF inh 63 (no result: Vif inh)
COc1ccc(-c2c(C#Cc3ccsc3)c3ccccc3n2C)cc1	esBAF inh 45
COc1cccc(OCc2cc(C(=O)NCCc3cccc(C)n3)no2)c1	none
CC(=O)N(C)C[C@@H]1Oc2cc(C#Cc3cccnc3)ccc2S(=O)(=O)N([C@@H](C)CO)C[C@@H]1C	none (no result: HSF1 activator, Vif inh, HSF1 inh)
O=C(Nc1ccc2c(c1)OCO2)c1ccc(Br)c(S(=O)(=O)N2CCCC2)c1	none
FC(F)(F)c1cnc(/C=C/Nc2ccccc2Cl)c(Cl)c1	HSF1 activator 52
COc1ccc(C#Cc2ccc3c(c2)[C@@H]2[C@@H](CCN2S(=O)(=O)c2ccccc2F)[C@@H](CO)N3C)cc1	none (no result: HSF1 activator, Vif inh, HSF1 inh)
COc1ccc(CN(C)C[C@@H]2Oc3ccc(NC(=O)CCN4CCOCC4)cc3CC(=O)N([C@H](C)CO)C[C@H]2C)cc1	none (no result: HSF1 activator, Vif inh, HSF1 inh)
CNC[C@@H]1Oc2ncc(C#Cc3ccccc3F)cc2C(=O)N([C@@H](C)CO)C[C@@H]1C	none (no result: HSF1 activator, Vif inh, HSF1 inh)
Cc1[nH]c2ccccc2c1CCNC(=O)c1ccc2c(c1[N+](=O)[O-])C(=O)c1ccccc1C2=O	HSF1 activator 58
COc1ccc(S(=O)(=O)N(C)C[C@H]2OCCCC[C@H](C)Oc3ccc(NC(=O)CCC(F)(F)F)cc3C(=O)N([C@H](C)CO)C[C@H]2C)cc1	none (no result: HSF1 activator, Vif inh, HSF1 inh)
Oc1c(Cl)cc(Cl)cc1/C=N/NC(=S)NC1CC2C=CC1C2 (configuration not stated)	HSF1 activator 52 (no result: esBAF inh)
Cc1c(C(=O)Nc2ccncc2)sc2nc(-c3ccccc3)cn12	none
Cc1ccc(N(C(=O)CNC(=O)c2ccco2)C(C(=O)NCC2CCCO2)c2ccccc2)cc1C (configuration not stated)	Vif inh 53
CCn1nnnc1SCC(=O)c1ccc2c(c1)OCCO2	esBAF inh inconclusive
Cc1ccc(S(=O)(=O)Nc2ccc(-n3cnnn3)cc2)c(C)c1	none (no result: HSF1 activator, HSF1 inh)
CC1=C(C(=O)N2CCOCC2)C(c2c(C)cc(C)cc2C)NC(=S)N1 (configuration not stated)	HSF1 activator 95
COc1ccc(C(=O)Nn2c(SCC(=O)NC3CCCCC3)nc3ccccc3c2=O)cc1	HSF1 inh -64
O=C(Nc1ccc(N2CCN(C(=O)c3ccco3)CC2)cc1)c1cccc(F)c1	esBAF inh 54
O=C(CCS(=O)(=O)c1ccccc1)Nc1ccccn1	HSF1 activator 59
CCOc1c2ccc(C(=O)NCCc3cccs3)cc2nn1CC	esBAF inh 45
CCn1cnc2cc(NCc3nc4ccccc4n3C)ccc21	none
Cc1ccccc1-c1noc(-c2ccc(O)cc2)n1	HSF1 activator 53
Oc1c(N=Nc2ccccn2)ccc2ccccc12	HSF1 activator 265
Cc1ccccc1-c1noc(-c2ccc(Cl)cc2)n1	esBAF inh inconclusive
CC(C)NC(=O)N1CC[C@@H]2[C@H]1c1cc(Br)ccc1N(C)[C@H]2CO	none (no result: HSF1 activator, Vif inh, HSF1 inh)
COc1cccc2cc(C(=O)OCC(=O)NC3CCCC(C)C3C)c(=O)oc12 (configuration not stated)	esBAF inh 64 (no result: HSF1 activator, HSF1 inh)
Cn1nc(-c2ccc(S(N)(=O)=O)s2)cc1C(F)(F)F	none
O=C(NC1CCN(S(=O)(=O)c2ccccc2)CC1)C1CCCCC1	none (no result: Vif inh)
CCOc1ccc(NC(N)=O)cc1OCC	none
CCCCCn1cnc2sc(-c3ccccc3)cc2c1=O	esBAF inh 82, HSF1 activator 57
O=C(Cc1c(F)cccc1Cl)Nc1nc2ccccc2s1	HSF1 activator 62 (no result: esBAF inh)
C=CCn1c(SCC(=O)NCC)nnc1-c1cc2c(s1)CCC(CC)C2 (configuration not stated)	esBAF inh 46
